The source of these data is ChEMBL document CHEMBL4513216, “Probing the Open Global Health Chemical Diversity Library for Multistage-Active Starting Points for Next-Generation Antimalarials” (ACS Infect Dis, 2020).

Among all 68,000 compounds or so, about 2,700 (4%) showed an effect of 50% or more. The sample as a whole holds a higher share of strong results than the screen did.

The subject of the assay is Plasmodium berghei. Briefly: Screen against P. berghei liver stage (PbLuc), transformed with Luciferase, at 2uM. The class given is functional, HepG2. The following applies: tested at 2 uM.
Regarding `Cn1cc(CN2CCC3(CC2)CN(C(=O)c2cnccn2)CCO3)cn1`, the INHIBITION is reported as 2.22%.

Consider `O=C(COC[C@@]12CCC[C@@H]1CN(C1CCC1)C2)N1CCCC1`, for which the INHIBITION is 51.27%. `CC(O)CC(C)(C)CNC(=O)NCc1cccc(-n2cncn2)c1` (stereo unspecified): the INHIBITION turned out to be 1.22%. As to `CN(C)CCn1c2c(ccc1=O)CCN(C(=O)c1ccoc1)CC2`, the INHIBITION was found to be 17.31%. Next, `O=C(CCn1cccn1)NS(=O)(=O)N1CCCc2ccccc21`: -1.45%.

With `Cc1nn2cccnc2c1C(=O)N1CCCC(n2cccn2)C1` (stereo unspecified), the INHIBITION is given as -21.72%. The same measure for `Cc1ccc(OC2CCN(S(=O)(=O)N(C)C)CC2)nc1`: 15.75%; for `CC(C)(C)CC(=O)N1C[C@@H]2C[C@@H]1CN2`: 74.88%; for `CNc1cc(C)nc(C2CN(Cc3cc[nH]n3)CCO2)c1` (stereo unspecified): 21.37%. `CC[C@@H]1N(Cc2ccc(C)o2)CCC[C@]12CCC(=O)N2CCOC`: the INHIBITION was 33.74%.

On to `O=C1NC[C@@]2(C(=O)O)CN(Cc3cccc(OC4CCCC4)c3)C[C@@H]12`, for which the INHIBITION is 62%. The same measure for `CN(C)CC(=O)N1CCOC2(CCCN(c3ncccc3F)C2)C1` (stereo unspecified): -15.88%.

With `Cc1cnc(CCNc2cccc(CC3CCCNC3)n2)s1` (stereo unspecified), the INHIBITION was 23.7%. Regarding `CCC[C@@H]1CN(c2ncnc3sccc23)C[C@H]1C(=O)O`, the INHIBITION was found to be 51.48%. The same measure for `CSCCC(=O)N1CCN(CC(O)C(C)(C)C)CC1` (stereo unspecified): 32.1%.

In the case of `CC(C)c1cccc(N2CCCC3(CCC(=O)N(C4CC4)C3)C2)n1` (stereo unspecified), the INHIBITION is -90.99%.

For `CC(=O)Nc1ccc(CN2CCc3[nH]cnc3C2c2nccn2C)cc1` (stereo unspecified), the INHIBITION is -42.54%. Next, `Cc1cccc(CCC(=O)Nc2ccnn2C2CCS(=O)(=O)C2)c1` (stereo unspecified): 62.13%; `Cc1cnn(CC2CCCN2C(=O)c2cnc3n[nH]c(C)c3c2)c1` (stereo unspecified): -27.31%. As for `Cc1cnc(NCc2cnn(C)c2)nc1-c1cnn(C)c1`, the INHIBITION was 10.13%.

`Cc1ccc(NCc2ncc(C(C)(C)C)o2)c(Cl)c1`: the INHIBITION is -32.82%.

In the case of `CCS(=O)(=O)N1CC(=O)N(CCCc2ccccc2)CC(O)C1` (stereo unspecified), the INHIBITION is 12.44%. For `Cc1cc(C)n(CC2CCCCN2CC(=O)N(C)Cc2ccco2)n1` (stereo unspecified), the INHIBITION turned out to be 40.82%.

For `CCC1=N[C@@]2(CC[C@@H]3CN(S(=O)(=O)CC(C)C)C[C@@H]32)C(=O)N1CC`, the INHIBITION was 47.53%. The same measure for `Cc1ccc(-c2cc(CNC(=O)NC3CCCCNC3=O)on2)cc1` (stereo unspecified): 55.7%; for `COC(=O)[C@H](C)NC(=O)c1nc(C2CC2)n(-c2ccccc2Cl)n1`: 13.65%. For `CC(=O)c1cccc(OCCCC(=O)N(C)Cc2cnc(C)s2)c1`, the INHIBITION is reported as -37.03%. With `O=C(NCc1nnc2n1CCCCC2)N1CCc2ccccc2C1`, the INHIBITION came out at 25.61%. Next, `Cc1cnn(C2CN(CC(=O)NCCc3ccsc3)C2)c1`: -21.39%; `CC(C)(NCC(=O)NCC1CC1)c1ccc2c(c1)OCCO2`: -51.94%; `Cc1ccc(C)c(OC2CCN(C(=O)c3ccc(C)[nH]c3=O)CC2)c1`: 54.85%. The same measure for `Cc1noc(C)c1C(=O)N1C[C@@H]2CC[C@H]1CN(c1cnccn1)C2`: 20.32%. On to `CO[C@@H]1CO[C@@]2(CCCN(C(=O)C3CC=CC3)C2)C1`, for which the INHIBITION is -29.49%. As to `CCn1cc(NC(=O)NCc2ccc(CN3CCOCC3)cc2)cn1`, the INHIBITION is 17.39%. Consider `CC(C(=O)Nc1ccc(N2CCOCC2)nc1)n1cncn1` (stereo unspecified), for which the INHIBITION was 43.32%. With `CC1(C)CC(N(Cc2ccccc2)Cc2cccnc2)CC(C)(C)N1`, the INHIBITION is listed as 26.52%. The same measure for `CC(=O)N1N=C(c2ccccc2)OC1C(=O)NCCc1ccc(O)cc1` (stereo unspecified): 26.64%. The same measure for `COCCOc1cccc(C(=O)N2CCCC(n3ccnc3C)C2)c1` (stereo unspecified): 27.55%; for `Cc1ccc(CNCC2CCCn3ccnc32)s1` (stereo unspecified): 14.82%. Next, `COc1ccc(CN2C[C@@H]3OCCN(CCN4CCCC4)[C@@H]3C2)cc1`: 28.85%; `CC(C)N(CCNC(=O)c1ccc(S(=O)(=O)NC2CC2)cc1)C(C)C`: 58.12%.

As to `O=C(COC[C@@]12CCC[C@@H]1CN(C1CCCC1)C2)N1CCCC1`, the INHIBITION was -9.14%. Take `CS(=O)(=O)c1cn[nH]c1C1CCCCN1C(=O)c1cnccn1` (stereo unspecified): the INHIBITION is 17.39%.

For `O=C(NC1CC1)c1cn(C2CCN(c3cc(C4CC4)ncn3)CC2)nn1`, the INHIBITION is listed as -26.81%.

With `c1cnnc(N2CCCC2CNCc2cscn2)c1` (stereo unspecified), the INHIBITION was 4.19%. The same measure for `Cn1cc(CNCCNc2ncc(Cl)cc2Cl)cn1`: -12.84%; for `Cn1c(CN2CCCC2c2noc(C3CC3)n2)cc(=O)n(C)c1=O` (stereo unspecified): 12.91%; for `Cn1cnnc1SCC(=O)N1C[C@@H]2CC[C@H]1CN(Cc1cccnc1)C2`: 12.74%. For the compound `Cc1cc(=O)[nH]c(=O)n1-c1cccc(Cl)c1Cl`, the INHIBITION is reported as -12.39%.

As for `CSCCN(C)Cc1ccc(F)cc1C#N`, the INHIBITION was -63.41%. `CC1=C[C@@H](CC#N)[C@H](C(C)C)C[C@H]1CC(=O)N1CCN(C)CC1`: the INHIBITION was determined as 62.8%.

As for `CC1COCCN1Cc1nc(-c2ccc(Br)s2)no1` (stereo unspecified), the INHIBITION was 17.31%. As for `Cc1csc(CCNC(=O)c2cc3c(nc2O)CCC(C)C3)n1` (stereo unspecified), the INHIBITION turned out to be -46.57%.

Turning to `O=C(C1CC1)N1CCCC1C1CCN(Cc2ccccc2)CC1` (stereo unspecified), the INHIBITION is listed as 53.86%. On to `O=C(O)c1cccc(C2CCCN(S(=O)(=O)C3CC3)C2)c1` (stereo unspecified), for which the INHIBITION is 47.68%.

As for `COc1cccc(CN2CCCC2c2ccc[nH]2)c1` (stereo unspecified), the INHIBITION was determined as 68.02%.

With `O=C(NC1CC1)[C@H]1C[C@@H]2CCN(Cc3ccc4c(c3)OCO4)C[C@@H]2O1`, the INHIBITION was determined as 14%. For the compound `COc1c(CNC2CCN(c3ccccn3)CC2)c(C(C)C)nn1C`, the INHIBITION is listed as -11.2%. Next, `C[C@@H]1CN(C(=O)c2cccs2)C[C@]12CCN(CCN(C)C)C2=O`: 6.12%; `O=c1c2c[nH]c(N3CCCCC3)nc-2cn1-c1ccc2c(c1)OCO2`: 33.2%; `c1cncc(N2CCO[C@H]3CN(CC4CCOC4)C[C@H]32)c1` (stereo partly specified): 19.51%. The same measure for `CN(C)S(=O)(=O)c1csc(C(=O)N2CCSCC2)c1`: 68.33%. Take `Cc1cccc(S(=O)(=O)N2C[C@@H]3C[C@H](C(=O)NC4CCC4)[C@H](C2)O3)c1`: the INHIBITION is given as 12.57%. For the compound `O=C1CC(c2ccncc2)C2(CCN(Cc3cccnc3)CC2)N1` (stereo unspecified), the INHIBITION amounted to -4.26%.

Turning to `CCC(CC)NC(=O)c1ccc2nnc(C3CCN(C(C)=O)C3)n2c1` (stereo unspecified), the INHIBITION is given as 30.75%. In the case of `Cc1ccccc1C(=O)N1CCC2(CC1)CC(c1cnn(C)c1)CO2` (stereo unspecified), the INHIBITION is on record as 42.27%. Next, `Nc1nccc(N2CCC(c3cc(Cc4ccccc4)n[nH]3)CC2)n1`: 56.33%; `Cc1cccc(COC[C@H]2CC[C@H]3[C@H](CCN3C(=O)CC3CC3)O2)n1`: 9.79%; `CCn1cc(-c2cc(C(F)F)n3nc(CC(=O)O)nc3n2)cn1`: -20.05%. Next, `Cc1ncsc1C(=O)N(C)CCc1ccncc1`: -3.38%. The same measure for `CCS(=O)(=O)N1Cc2ncn(CC3CC3)c2C(COC)C1` (stereo unspecified): 26.19%; for `CS(=O)(=O)N1C[C@H]2CN(CC3CC3)C(=O)[C@H]2C1`: -30.69%. Take `CCc1n[nH]c(C2CN(Cc3nnc(C4CCC4)o3)CCO2)n1` (stereo unspecified): the INHIBITION is listed as -45.21%. For the compound `Cc1cc2n(n1)CC(CNCc1cc(C)on1)CN2` (stereo unspecified), the INHIBITION amounted to 57%. `CC(C)c1cnc(CN(C)C2CCN(CCc3cnn(C)c3)C2)o1` (stereo unspecified): the INHIBITION is recorded as 5.59%.

In the case of `Cc1ccc(CN2CCc3ncnc(-c4ccc(F)cc4)c3CC2)o1`, the INHIBITION is reported as -23.71%. Regarding `CNc1cc(C2CCCN2C(=O)c2ccc3oc(=O)n(C)c3c2)ccn1` (stereo unspecified), the INHIBITION is 11.71%. The same measure for `CCCc1nc(C(C)(C)NC(=O)C2CC(=O)N(CC)C2)no1` (stereo unspecified): -2.17%. Next, `O=C(c1cnccn1)N1CCCC(Cc2cncc3ccccc23)C1` (stereo unspecified): 99.92%.

For `O=C(c1cscn1)N1CCC2(CN(Cc3ccsc3)C2)C1`, the INHIBITION was -27.26%.

Regarding `CCCNC(=O)CN1CCOC(CC)C1` (stereo unspecified), the INHIBITION is given as 60.52%. Consider `COCCN1CCOCC12CCN(C(=O)c1ccncc1)CC2`, for which the INHIBITION is recorded as -41.59%.

On to `CCCN(C(=O)c1cc2c([nH]c1=O)CCCC2=O)C1CCCCC1`, for which the INHIBITION is reported as 22%. Next, `COc1ccc(N2CCC(N3C[C@H](NC(C)=O)[C@@H](C(C)C)C3)CC2)cc1`: 55.36%. The same measure for `COc1ccc(CN2CCOC(CCc3ccnc(N)c3)C2)cc1` (stereo unspecified): -152.49%; for `Cc1cnn(C2CN(Cc3nc(-c4ccsc4)no3)C2)c1`: 56.02%; for `CN(Cc1nnc(C2CC2)o1)C1CCCN(c2cccnn2)C1` (stereo unspecified): -15.05%. In the case of `CN1CCCC1CNC(=O)CCOc1ccc(Br)cc1` (stereo unspecified), the INHIBITION was determined as -80.31%. Next, `Cn1c(CN2CCCCCC2)cc(=O)c(O)c1CN1CCCC1`: 29.19%. Consider `CCc1nc(CC2CN(c3ncnc4nc(C)cc(C)c34)CCO2)no1` (stereo unspecified), for which the INHIBITION is 5.1%. Turning to `COc1ccccc1C(=O)N1CCN(C(=O)CCn2ccnc2)CC1`, the INHIBITION stood at 51.4%. Take `CCO[C@H]1CO[C@@]2(CCCN(S(=O)(=O)c3cccnc3)C2)C1`: the INHIBITION is recorded as 50.35%.

With `O=C(CCO)N[C@H]1CN(CC2CCC2)C[C@@H]1c1ccccc1`, the INHIBITION is on record as 75.86%.

With `O=C([C@@H]1C[C@@H]2CCN(C3CCOCC3)C[C@H]2O1)N1CCCC1`, the INHIBITION is listed as -26.64%.

Take `O=C(CCN1CCCCO1)N1CCC(CO)(CCc2ccccc2)CC1`: the INHIBITION was determined as 12.56%. As for `CCc1noc(C(C)N2CCN(c3ncnc4sccc34)CC2)n1` (stereo unspecified), the INHIBITION is 52.89%. The same measure for `CO[C@H]1CO[C@@]2(CCCN(C(=O)N3CCCC3)C2)C1`: 28.13%; for `CSCC(=O)N(C)Cc1cnn(-c2ccc(F)cc2)c1`: -9.65%. The same measure for `c1ccc(CN2CC[C@]3(C[C@@H](Oc4ccccn4)CO3)C2)nc1`: 8.1%.

For the compound `Cn1cc(CNC2CCc3ncnn3C2)c(-c2ccncc2)n1` (stereo unspecified), the INHIBITION was 49.88%. Next, `Cc1ccc(CN2CCOC3(CCN(C(=O)C4CCOC4)CC3)C2)cc1` (stereo unspecified): 69.37%.
